Data from ChEMBL document CHEMBL3988442, “University of Dundee, Small-Polar-MMV Screening Library” (2021).

Columns and labels:
[1] = target: T1, Aspartate--tRNA(Asp/Asn) ligase (Mycobacterium tuberculosis (strain ATCC 25618 / H37Rv)) (UniProt P9WFW3); assay: Assay for Asp RNA synthetase-1 from Mycobacterium tuberculosis; assay type: functional; parameters: scale not given: direction of the effect not stated beside the values; settings: 30 µM; further: in the data most compounds retested in dose-response had high values
T1 sequence (whole entry): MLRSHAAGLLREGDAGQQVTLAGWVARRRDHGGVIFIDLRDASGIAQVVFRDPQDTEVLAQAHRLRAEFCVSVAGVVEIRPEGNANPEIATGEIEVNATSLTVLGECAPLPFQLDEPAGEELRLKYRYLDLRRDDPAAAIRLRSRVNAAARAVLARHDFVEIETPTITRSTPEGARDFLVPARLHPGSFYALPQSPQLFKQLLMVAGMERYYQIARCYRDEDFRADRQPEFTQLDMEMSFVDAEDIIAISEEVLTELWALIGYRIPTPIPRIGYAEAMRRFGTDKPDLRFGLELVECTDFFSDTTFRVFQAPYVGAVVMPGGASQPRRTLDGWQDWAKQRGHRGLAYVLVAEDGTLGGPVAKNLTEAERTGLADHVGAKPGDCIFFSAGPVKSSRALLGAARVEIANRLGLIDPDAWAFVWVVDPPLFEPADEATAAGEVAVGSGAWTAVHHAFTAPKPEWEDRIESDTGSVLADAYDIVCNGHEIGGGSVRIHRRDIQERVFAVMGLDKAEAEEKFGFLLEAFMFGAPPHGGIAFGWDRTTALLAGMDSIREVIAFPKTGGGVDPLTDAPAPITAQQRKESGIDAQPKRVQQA

[2] = target: Shiga toxin 2 (Escherichia coli O157:H7) (UniProt P09385+P09386); assay: E. coli 0.157:H7 Shiga Toxin SOP - stx2 screening assay; assay type: functional; parameters: scale not given: direction of the effect not stated beside the values; settings: 30 µM

| SMILES | Percent Effect [1] [%] | Percent Effect [2] [%] |
| --- | --- | --- |
| COc1ccccc1CC(=O)N1CCC(NCc2c[nH]nc2C)CC1 | 4.54 | 17.4 |
| COc1ccc(C(=O)NCCc2nnc3ccccn23)c(OC)c1 | 3.2 | -5.45 |
| CCN(CC1CCCO1)C(=O)Nc1cc(C(=O)OC)ccc1F (stereo not drawn) | -1.37 | 15.3 |
| O=C(C1CCOCC1)N1CCO[C@H]2[C@@H](OCc3ccncc3)CC[C@@H]21 | -4.8 | 22.7 |
| Cc1cc(C)n(CC(=O)N2CCC(NS(=O)(=O)c3ccccc3)CC2)n1 | 0.878 | 31.2 |
| Cn1c(CN2CCOCC2)nnc1C1CCN(C(=O)C2CCCC2)CC1 | 1.73 | -33.5 |
| CC(NCc1ccc(Cl)o1)c1nnc2n1CCCC2 (stereo not drawn) | -3.67 | -31 |
| CNC(=O)C1CCN(C(=O)c2ccn(-c3ccc(F)cc3)n2)CC1 | 3.5 | 7.26 |
| Cc1noc(CN2CCN(CC(C)O)CC2)n1 (stereo not drawn) | -2.18 | -6.53 |
| CC(NC1(CNC(=O)CC(C)(C)C)CCOCC1)c1ccccc1 (stereo not drawn) | 9.41 | 20.8 |
| Cc1nc(CNC(=O)NCC(O)c2cccc(Cl)c2)cs1 (stereo not drawn) | 1.01 | -16.9 |
| CCC(C)CNc1ccc2oc(COC)nc2c1 (stereo not drawn) | 65.3 | -59.7 |
| CNc1nc(CNC(=O)Nc2ccccc2SC)cs1 | -0.278 | 22.5 |
| CN(CCC#N)C(=O)CCOc1cccc(F)c1 | -3.59 | -25.6 |
| CCCOc1cc(CNC(=O)Nc2cccnc2N2CCCC2)ccn1 | 1.75 | -9.71 |
| O=C(c1ccco1)N1CCOCC2(C1)CN(c1ccccc1)C(=O)CO2 (stereo not drawn) | 8.44 | 2.61 |
| COc1ccc(C2(NC(=O)CCn3cncn3)CCCCC2)cc1 | -7.19 | 1.34 |
| Cc1nn(C)c(N2CCOCC2)c1CNC1CCc2cc(F)ccc21 (stereo not drawn) | -1.16 | -5.02 |
| Cc1ccn(-c2ccccc2NCc2ncc[nH]2)n1 | -0.604 | -13.8 |
| CCOc1ccc(Cl)c(C(=O)N(C)C)n1 | -0.544 | -62.5 |
| Cc1ccc(C(=O)N2CCC3(CC2)CC(c2ccccc2)C(=O)N3)cn1 (stereo not drawn) | 7.75 | -10.4 |
| CCOC(C)c1nc(CN2CCN(c3nccc(C)n3)CC2)cs1 (stereo not drawn) | -0.859 | -1.8 |
| COc1ccc(CC(=O)N2CCCC2Cn2cccn2)cc1F (stereo not drawn) | -0.871 | 15.1 |
| Cc1cc(N(C)Cc2cc(C)on2)n2nc(C)c(C)c2n1 | 1.81 | -20 |
